Most compounds without a hit are left out; they make up all but 4% or so of the library.
Mtb UGM inh: blocks M. tuberculosis UGM enzyme; inhibition, % at 10 µM; purified UGM, fluorescence polarization probe displacement; actives 0.06% (n = 320,000); P9WIQ1; in the data active = inhibition above about 10%, passing the limit was not always enough
Mtb FBA inh: Mtb fructose-bisphosphate aldolase inhibition. P9WQA3. purified M. tuberculosis FBA, fluorescence read-out. inhibition, % at 1 µM. actives 2.3% (n = 360,000); in the data active = inhibition above about 27%;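 note: 0% = vehicle and 100% = reference inhibitor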
Target sequence (P9WQA3 whole entry, looked up): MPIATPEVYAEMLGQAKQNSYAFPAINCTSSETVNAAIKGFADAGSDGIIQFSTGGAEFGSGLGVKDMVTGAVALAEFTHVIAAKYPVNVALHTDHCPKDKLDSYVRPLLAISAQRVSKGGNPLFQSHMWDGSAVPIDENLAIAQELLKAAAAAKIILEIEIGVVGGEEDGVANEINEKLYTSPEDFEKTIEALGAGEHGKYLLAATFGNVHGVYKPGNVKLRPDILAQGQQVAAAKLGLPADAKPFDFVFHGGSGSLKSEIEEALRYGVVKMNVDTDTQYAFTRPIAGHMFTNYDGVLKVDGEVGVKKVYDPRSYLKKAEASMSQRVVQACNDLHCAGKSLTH
Mtb bLac sens: beta-lactam sensitization of Mtb H37Rv | AID 434955 | inhibition, % at 25 µM | M. tuberculosis H37Rv growth with meropenem, percent inhibition | actives 0.27% (n = 330,000); call rule not given here;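 note: growth measured after seven days incubation then overnight dye step; 0% = bacteria only wells and 100% = bacteria with antibiotic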
Rv3671c protease: inhibits the M. tuberculosis serine protease Rv3671c. inhibition, % at 5.96 µM. actives 0.048% (n = 320,000). P9WHR9; in the data active = inhibition above about 38%;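 note: extracellular domain of Rv3671c used as enzyme; 0% = enzyme with DMSO and 100% = no enzyme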
GDH-TPI inh: GDH-TPI coupled enzyme inhibition counter-screen; actives 1.2% (n = 360,000); inhibition, % at 4.8 µM; AID 588335; GDH-TPI coupled enzyme counterscreen, NADH absorbance; in the data active = inhibition above about 30%;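 note: 0% = DMSO wells and 100% = wells lacking the enzyme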
RecA intein inh: blocks M. tuberculosis RecA intein splicing | P9WHJ3 | cell-free RecA intein splicing, fluorescence | inhibition, % (concentration not given with the values) | actives 0.75% (n = 290,000); in the data active = inhibition above about 30%;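 note: 0% = vehicle wells and 100% = reference inhibitor control wells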
Active calls of the source: *.

What do the screens show for `CC(C)n1nc(C(=O)Oc2ccc(Cl)cc2)c2ccccc2c1=O`?
Mtb UGM inh: 2.9; Mtb FBA inh: 1.6; Mtb bLac sens: 1.4; Rv3671c protease: -2.5; GDH-TPI inh: 7.3; RecA intein inh: 3.8

What do the screens show for `COc1ccc(CN(C(=O)CSc2nnc(-c3ccccc3C)o2)c2ccc(F)cc2)cc1`?
Mtb UGM inh: 2.3; Mtb FBA inh: active; Mtb bLac sens: 54.4; Rv3671c protease: -11.2; GDH-TPI inh: -15.5; RecA intein inh: 40.1*

What do the screens show for `Cn1c(-c2ccccc2)c(CCO)c2ccccc21`?
Mtb UGM inh: 1.6; Mtb FBA inh: 0.9; Mtb bLac sens: 51.6; Rv3671c protease: -5.1; GDH-TPI inh: 15.9; RecA intein inh: 0.6

How did O=C1c2c(O)cc(O)cc2O[C@@]12c1c(cc(O)c3c1O[C@H](c1ccc(O)cc1)[C@@H](O)C3)O[C@@H]2c1ccc(O)cc1 do in these assays?
Mtb UGM inh: -1.8; Mtb FBA inh: 5.9; Mtb bLac sens: 0.2; Rv3671c protease: -10.9; GDH-TPI inh: 36.2*; RecA intein inh: -2.8

Results for O=C(N/N=C/c1ccc([N+](=O)[O-])cc1)c1[nH]ncc1Br ?
Mtb UGM inh: -3.1; Mtb FBA inh: active; Mtb bLac sens: -5.8; Rv3671c protease: -11.3; GDH-TPI inh: 19.6; RecA intein inh: -1.6

How did COc1cc2c(=O)n(CC3CCCO3)c(=O)n(CC(=O)Nc3ccccc3)c2cc1OC (stereo unspecified) do in these assays?
Mtb UGM inh: -1.5; Mtb FBA inh: 11.4; Mtb bLac sens: -5.0; Rv3671c protease: 3.5; GDH-TPI inh: 0.0; RecA intein inh: -1.7

What do the screens show for `COc1ccc2c(C)c(CCC(=O)NC3CC3)c(=O)oc2c1`?
Mtb UGM inh: -1.7; Mtb FBA inh: 173.2*; Mtb bLac sens: 3.0; Rv3671c protease: -9.1; GDH-TPI inh: 24.5; RecA intein inh: 3.6

Results for O=C(Nc1nnc([C@@H]2C[C@H](O)[C@@H](CO)O2)s1)Nc1ccccc1F ?
Mtb FBA inh: -0.8; GDH-TPI inh: 8.8

Results for COc1ccc(NC(=O)CN2C(=O)NC3(CCCc4ccccc43)C2=O)c(OC)c1 (stereo unspecified) ?
Mtb UGM inh: -0.7; Mtb FBA inh: -2.8; Mtb bLac sens: -5.2; Rv3671c protease: -4.4; GDH-TPI inh: 1.6

What do the screens show for `CCn1c(=O)c2sccc2n2c(CCCC(=O)NCc3cccnc3)nnc12`?
Mtb UGM inh: -0.5; Mtb FBA inh: 2.3; Mtb bLac sens: 4.3; Rv3671c protease: 8.7; GDH-TPI inh: -9.8; RecA intein inh: -3.7

What do the screens show for `CSc1ccc(/C=N/NC(=O)c2cc(O)cc(O)c2)cc1`?
Mtb UGM inh: 3.4; Mtb FBA inh: 1.8; Mtb bLac sens: -0.2; Rv3671c protease: -11.3; GDH-TPI inh: 48.9*; RecA intein inh: -1.1

How did Oc1cccc2ccc(/C=C/c3cccs3)nc12 do in these assays?
Mtb UGM inh: 2.6; Mtb FBA inh: -1.9; Mtb bLac sens: 100.2; Rv3671c protease: -3.1; GDH-TPI inh: 30.9*; RecA intein inh: -7.9

Results for COc1ccc(C(=O)C2CCCN(Cc3ccc4nonc4c3)C2)cc1OC (stereo unspecified) ?
Mtb UGM inh: 1.4; Mtb FBA inh: -6.8; Mtb bLac sens: 3.6; Rv3671c protease: -0.1; GDH-TPI inh: 11.0; RecA intein inh: 2.9

Results for COc1ccc(N(C)S(=O)(=O)c2cccc(C(=O)NC3CCCC(C)C3C)c2)cc1 (stereo unspecified) ?
Mtb UGM inh: -1.0; Mtb FBA inh: 6.5; Mtb bLac sens: -6.0; Rv3671c protease: 2.8; GDH-TPI inh: 13.5; RecA intein inh: -1.9

Results for Cc1cccn2c(=O)c3cc(C(=O)NCc4ccccc4)c(=N)n(CCCN4CCOCC4)c3nc12 ?
Mtb FBA inh: 124.7*; GDH-TPI inh: 5.6

What do the screens show for `CC1(C)OC(=O)C(=NNc2ccccc2C(=O)O)C(=O)O1`?
Mtb UGM inh: -1.7; Mtb FBA inh: -4.2; Mtb bLac sens: 11.8; Rv3671c protease: 7.2; GDH-TPI inh: 49.4*; RecA intein inh: 1.4

Results for Cc1cccc(COC(=O)C(Cc2ccccc2)NC(N)=O)c1 (stereo unspecified) ?
Mtb UGM inh: 0.1; Mtb FBA inh: 2.2; Mtb bLac sens: 2.5; Rv3671c protease: -0.7; GDH-TPI inh: -10.7; RecA intein inh: 0.7

What do the screens show for `c1ccc(Sc2ncnc3ccccc23)cc1`?
Mtb UGM inh: 1.6; Mtb FBA inh: 2.8; Mtb bLac sens: 1.5; Rv3671c protease: -0.3; GDH-TPI inh: 7.0; RecA intein inh: 39.8*

How did C#CCn1c(O)c(N=NC(=O)C(O)c2ccccc2)c2ccccc21 (stereo unspecified) do in these assays?
Mtb UGM inh: 1.9; Mtb FBA inh: -0.2; Mtb bLac sens: -5.6; Rv3671c protease: 1.3; GDH-TPI inh: 31.2*; RecA intein inh: 1.7

Results for NS(=O)(=O)c1ccc(NC(=O)/C=C/c2cccs2)cc1 ?
Mtb UGM inh: 6.1; Mtb FBA inh: 0.0; Mtb bLac sens: -3.8; Rv3671c protease: -0.1; GDH-TPI inh: 72.5*; RecA intein inh: -1.2

How did Cc1ccc(N(CC(O)CN2CCCCC2)S(=O)(=O)c2ccccc2)cc1 (stereo unspecified) do in these assays?
Mtb UGM inh: 0.3; Mtb FBA inh: -1.5; Mtb bLac sens: -8.1; Rv3671c protease: -8.5; GDH-TPI inh: 0.9; RecA intein inh: 0.6

What do the screens show for `O=[N+]([O-])c1ncccc1OCc1ccc(Cl)c(Cl)c1`?
Mtb UGM inh: 0.1; Mtb FBA inh: -0.4; Mtb bLac sens: 3.4; Rv3671c protease: -14.1; GDH-TPI inh: -6.2; RecA intein inh: 4.8

Results for CC(Oc1ccc(F)cc1)C(=O)N(CCC1=CCCCC1)c1c(N)n(Cc2ccccc2)c(=O)[nH]c1=O (stereo unspecified) ?
Mtb UGM inh: -1.8; Mtb FBA inh: -1.5; Mtb bLac sens: -0.5; Rv3671c protease: 0.5; GDH-TPI inh: -0.3; RecA intein inh: -0.1

Results for Cc1ccc(C(=O)N/N=C\c2cccn2C)cn1 ?
Mtb UGM inh: -1.0; Mtb FBA inh: 2.1; Mtb bLac sens: -4.5; Rv3671c protease: -0.9; GDH-TPI inh: 53.7*; RecA intein inh: 0.0

Results for CNC(=O)C[C@@H]1C(=O)N(c2ccc(OC)cc2)CC1(C)C ?
Mtb FBA inh: 0.5; GDH-TPI inh: 0.5

What do the screens show for `CCNc1ncnc2[nH]ncc12`?
Mtb FBA inh: 5.9; GDH-TPI inh: 8.8

Results for CC(=O)Nc1ccc(-c2ccnc3c2CC(C)(C(=O)Nc2ccc4c(c2)OCO4)O3)cc1 (stereo unspecified) ?
Mtb FBA inh: 0.2; GDH-TPI inh: 14.2

How did CC(C)CN(c1ccccc1)S(=O)(=O)c1nnc(NC(=O)c2ccco2)s1 do in these assays?
Mtb UGM inh: -0.3; Mtb FBA inh: 5.5; Mtb bLac sens: 0.1; Rv3671c protease: -1.1; GDH-TPI inh: 34.8*; RecA intein inh: 2.5

Results for CC1CCN(CCCNC(=O)c2n[nH]c(=O)c3ccccc23)CC1 ?
Mtb UGM inh: -0.8; Mtb FBA inh: 0.5; Mtb bLac sens: -7.7; Rv3671c protease: -1.8; GDH-TPI inh: 7.0; RecA intein inh: -0.2
